# Reference: PubChem BioAssay (Tox21)
# Records with an inconclusive call do not appear. A call without a number means that no potency is given here. The source made the active and inactive calls. Calls follow the shape of the dose curve; as a rule, active = well fitted cell-killing curve with a large enough effect in the repeat runs; inconclusive = weak or mixed curves, or effect the other way; inactive = flat fitted curve, though single readings scatter.
# Assay: cAMP Responsive Elements (CRE) small molecule antagonists, cell-based qHTS assay: qHTS cell viability counter screen (AID 2060913); also: nearly all actives have a fitted effect of over 40% in size
# Conditions: CRE-bla HEK293T viability, CellTiter-Glo luminescence, 5 h; series mostly up to 92.4 µM
# Outline: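 Cytotoxicity read in the same wells as the CRE-bla HEK293T antagonist assay: after 3 h compound with 0.25 uM NKH477 final and 2 h beta-lactamase substrate, CellTiter-Glo luminescence measured.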
# Potency is read from the fitted curve at half-maximal effect.
Structure (SMILES),Potency,"viability change, negative = cytotoxic"
Nc1nccs1,inactive,
CC/C=C(\C(=O)N[C@@H]1C(=O)N2C(C(=O)OCOC(=O)C(C)(C)C)=C(COC(N)=O)CS[C@H]12)c1csc(N)n1,inactive,
CC1CC(=O)CC(C)(C)C1 (stereo not given),inactive,
CS(C)=O,inactive,
CCC(C)(CCC(C)C)C(=O)O (stereo not given),inactive,
CCCN(CCc1cccs1)[C@H]1CCc2c(O)cccc2C1,inactive,
CCCCc1nc2cccnc2n1Cc1ccc(-c2ccccc2-c2nnn[nH]2)cc1,inactive,
CN(C)CCOC(c1ccccc1)c1ccccc1 (tested in a mixture with another compound),inactive,
CC(C)C(=O)Nc1cccc(C(F)(F)F)c1,inactive,
Nc1ccc(N)c2c1C(=O)c1ccccc1C2=O,inactive,
O=C(O)CS,inactive,
O,inactive,
CCCCC/C=C\C/C=C\CCCCCCCC(=O)O,inactive,
CC(S)C(C)S (stereo not given),inactive,
CO[C@@]12[C@H](COC(N)=O)C3=C(C(=O)C(C)=C(N)C3=O)N1C[C@@H]1N[C@@H]12,inactive,
O=C(O)c1cc(Cl)cc(Cl)c1O,inactive,
CC(NN)c1ccccc1 (stereo not given),,-0.733% [at 18.9 µM] (inactive)
CCC(C)(C)C1CCC(=O)CC1,inactive,
OC1(c2ccc(Cl)c(C(F)(F)F)c2)CCN(CCCC(c2ccc(F)cc2)c2ccc(F)cc2)CC1,29.8 µM (active),
CN(C)CC[C@@H](c1ccc(Cl)cc1)c1ccccn1,inactive,

Structure (SMILES),Potency,"viability change, negative = cytotoxic"
CC1CCCCN1CCCOC(=O)c1ccc(OC2CCCCC2)cc1 (stereo not given),inactive,
Nc1cccc(S(=O)(=O)c2cccc(N)c2)c1,inactive,
CN1CCCN(C(c2ccccc2)c2ccc(Cl)cc2)CC1 (stereo not given),inactive,
Oc1ccc(Cl)cc1Cc1cc(Cl)ccc1O,50.8 µM (active),
CC1CCC(C(C)C)C(O)C1 (stereo not given),inactive,
Clc1ccc2cc3ccccc3cc2c1,inactive,
Cc1ccccc1OCC(=O)O,inactive,
CC(C)C(O)(c1ccc(OC(F)(F)F)cc1)c1cncnc1 (stereo not given),inactive,
CC(C)(C)NCC(O)c1cc(O)cc(O)c1 (stereo not given),inactive,
COc1c(Br)cc(Br)c(C)c1Br,inactive,
CC(C)C(C)(C)C(C)(C)C(C)(C)S,inactive,
CCCC[O][Al]([O]CCCC)[O]CCCC,inactive,
CC(C)Nc1nc(N)nc(Cl)n1,inactive,
CC(=O)OCC(=O)[C@@]1(O)CC[C@H]2[C@@H]3CCC4=CC(=O)CC[C@]4(C)[C@H]3C(=O)C[C@@]21C,inactive,
CCN(CC)c1ccc(C(=C2C=CC(=[N+](CC)CC)C=C2)c2ccc(S(=O)(=O)O)cc2S(=O)(=O)[O-])cc1,27.3 µM (active),
Cc1cccc(Cl)c1,inactive,
NC(=O)C1CO1 (stereo not given),inactive,
CCN(Cc1cccc(S(=O)(=O)O)c1)c1ccc(C(=C2C=CC(=[N+](CC)Cc3cccc(S(=O)(=O)O)c3)C=C2)c2ccc(O)cc2S(=O)(=O)[O-])cc1,inactive,
Cc1nccn1CC1CCc2c(c3ccccc3n2C)C1=O (stereo not given),inactive,
CCCCCCCCCCCBr,inactive,
